According to the supplement of paper PMC7411054:

What was measured:
Settings in all cases: treatment time: 24 h
WPMY1-ACTB-RAB5A [1] = test: lowest phenotypically active concentration; higher = less potent
Outline: (§1)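 Four wells per concentration (0.3, 1, 3 or 9 µM) were treated for 24 h in each of fifteen gene-edited reporter lines from A549, HepG2 and WPMY1 cells, then imaged live. After normalising live-cell features to solvent control wells, deviation was defined as ≥3 of 4 wells lying past the 95th percentile of control Euclidean distances. Reproducibility was defined as a median replicate Pearson correlation above the 95th percentile of non-replicates. Both had to hold for phenotypic activity.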

WPMY1-GM130-SQSTM1 [2] = test: as above
Outline: as §1

A549-ACTB-RAB5A = test: phenotypically active (imaging signature differs from DMSO and reproducible) at any of 0.3-9 uM (binary (1 = active, 0 = inactive)); higher = active
Outline: as §1

A549-CANX-COX4 = test: as above
Outline: as §1

A549-GM130-SQSTM1 = test: as above
Outline: as §1

A549-TP53BP1-CLTA = test: as above
Outline: as §1

A549-TUBA1B-RELA = test: as above
Outline: as §1

HepG2-ACTB-RAB5A = test: as above
Outline: as §1

HepG2-CANX-COX4 = test: as above
Outline: as §1

HepG2-GM130-SQSTM1 = test: as above
Outline: as §1

HepG2-TP53BP1-CLTA = test: as above
Outline: as §1

HepG2-TUBA1B-RELA = test: as above
Outline: as §1

WPMY1-ACTB-RAB5A [3] = test: as above
Outline: as §1

WPMY1-CANX-COX4 [4] = test: as above
Outline: as §1

WPMY1-GM130-SQSTM1 [5] = test: as above
Outline: as §1

WPMY1-TP53BP1-CLTA = test: as above
Outline: as §1

WPMY1-TUBA1B-RELA = test: as above
Outline: as §1

WPMY1-CANX-COX4 [6] = test: lowest phenotypically active concentration; higher = less potent
Outline: as §1

Row | Structure (SMILES) | lowest phenotypically active concentration (WPMY1-ACTB-RAB5A [1]) [µM] | lowest phenotypically active concentration (WPMY1-GM130-SQSTM1 [2]) [µM] | phenotypically active (A549-ACTB-RAB5A) | phenotypically active (A549-CANX-COX4) | phenotypically active (A549-GM130-SQSTM1) | phenotypically active (A549-TP53BP1-CLTA) | phenotypically active (A549-TUBA1B-RELA) | phenotypically active (HepG2-ACTB-RAB5A) | phenotypically active (HepG2-CANX-COX4) | phenotypically active (HepG2-GM130-SQSTM1) | phenotypically active (HepG2-TP53BP1-CLTA) | phenotypically active (HepG2-TUBA1B-RELA) | phenotypically active (WPMY1-ACTB-RAB5A [3]) | phenotypically active (WPMY1-CANX-COX4 [4]) | phenotypically active (WPMY1-GM130-SQSTM1 [5]) | phenotypically active (WPMY1-TP53BP1-CLTA) | phenotypically active (WPMY1-TUBA1B-RELA) | lowest phenotypically active concentration (WPMY1-CANX-COX4 [6]) [µM]
1 | Oc1cc(O)cc(/C=C/c2ccc(O)c(O)c2)c1 [Piceatannol] | 9 | 3 | 0 (inactive) | 0 (inactive) | 0 (inactive) | 0 (inactive) | 0 (inactive) | 0 (inactive) | 0 (inactive) | 0 (inactive) | 0 (inactive) | 0 (inactive) | 1 (active) | 0 (inactive) | 1 (active) | 0 (inactive) | 1 (active) | –
2 | CN(C)CCOC(c1ccccc1)c1ccccc1 [diphenhydramine] | 9 | 9 | 0 (inactive) | 0 (inactive) | 0 (inactive) | 0 (inactive) | 0 (inactive) | 0 (inactive) | 0 (inactive) | 0 (inactive) | 0 (inactive) | 0 (inactive) | 1 (active) | 1 (active) | 1 (active) | 1 (active) | 1 (active) | 9
3 | CCOC(=O)c1ccc(N2NC(=O)/C(=C/c3ccc([N+](=O)[O-])o3)C2=O)cc1 | – | 9 | 0 (inactive) | 0 (inactive) | 0 (inactive) | 0 (inactive) | 0 (inactive) | 0 (inactive) | 0 (inactive) | 0 (inactive) | 0 (inactive) | 0 (inactive) | 0 (inactive) | 1 (active) | 1 (active) | 0 (inactive) | 0 (inactive) | 9
4 | COc1ccc(C[C@@H]2c3cc(OC)c(OC)cc3CC[N@+]2(C)CCC(=O)OCCCCCOC(=O)CC[N@@+]2(C)CCc3cc(OC)c(OC)cc3[C@H]2Cc2ccc(OC)c(OC)c2)cc1OC [Cisatracurium besylate] | – | 9 | 0 (inactive) | 0 (inactive) | 0 (inactive) | 0 (inactive) | 0 (inactive) | 0 (inactive) | 0 (inactive) | 1 (active) | 0 (inactive) | 0 (inactive) | 0 (inactive) | 0 (inactive) | 1 (active) | 0 (inactive) | 0 (inactive) | –
5 | C#CCN[C@@H]1CCc2ccccc21 [rasagiline] | – | 9 | 0 (inactive) | 0 (inactive) | 0 (inactive) | 0 (inactive) | 0 (inactive) | 0 (inactive) | 0 (inactive) | 0 (inactive) | 1 (active) | 1 (active) | 0 (inactive) | 0 (inactive) | 1 (active) | 1 (active) | 0 (inactive) | –
6 | C[C@]12CC[C@@H]3c4ccc(O)cc4CC[C@H]3[C@@H]1CC[C@@H]2OC(=O)CCC1CCCC1 [estradiol cypionate] | – | 9 | 0 (inactive) | 0 (inactive) | 0 (inactive) | 0 (inactive) | 0 (inactive) | 0 (inactive) | 0 (inactive) | 0 (inactive) | 0 (inactive) | 0 (inactive) | 0 (inactive) | 0 (inactive) | 1 (active) | 0 (inactive) | 0 (inactive) | –
7 | Cc1ccc(C(=O)Oc2ccc(C(O)CNC(C)(C)C)cc2OC(=O)c2ccc(C)cc2)cc1 (stereo unspecified) [bitolterol] | – | – | 0 (inactive) | 0 (inactive) | 0 (inactive) | 0 (inactive) | 0 (inactive) | 0 (inactive) | 0 (inactive) | 0 (inactive) | 0 (inactive) | 0 (inactive) | 0 (inactive) | 1 (active) | 0 (inactive) | 0 (inactive) | 0 (inactive) | 9
